{"source": "paper PMC4336329", "about": "(PLoS ONE, 2015)", "note": "Screen size: about 310,000 compounds; about 14,000 (4.5%) showed an effect of 50% or more. Effects have a minus sign here. The sample as a whole holds a higher share of strong results than the screen did.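 Also: peak tail current of the secondary pulse compared with the same well before compound.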"}
{"target": "human ether-à-go-go-related gene (hERG) potassium channel (human, UniProt Q12809)", "sequence (Q12809 whole entry, looked up)": "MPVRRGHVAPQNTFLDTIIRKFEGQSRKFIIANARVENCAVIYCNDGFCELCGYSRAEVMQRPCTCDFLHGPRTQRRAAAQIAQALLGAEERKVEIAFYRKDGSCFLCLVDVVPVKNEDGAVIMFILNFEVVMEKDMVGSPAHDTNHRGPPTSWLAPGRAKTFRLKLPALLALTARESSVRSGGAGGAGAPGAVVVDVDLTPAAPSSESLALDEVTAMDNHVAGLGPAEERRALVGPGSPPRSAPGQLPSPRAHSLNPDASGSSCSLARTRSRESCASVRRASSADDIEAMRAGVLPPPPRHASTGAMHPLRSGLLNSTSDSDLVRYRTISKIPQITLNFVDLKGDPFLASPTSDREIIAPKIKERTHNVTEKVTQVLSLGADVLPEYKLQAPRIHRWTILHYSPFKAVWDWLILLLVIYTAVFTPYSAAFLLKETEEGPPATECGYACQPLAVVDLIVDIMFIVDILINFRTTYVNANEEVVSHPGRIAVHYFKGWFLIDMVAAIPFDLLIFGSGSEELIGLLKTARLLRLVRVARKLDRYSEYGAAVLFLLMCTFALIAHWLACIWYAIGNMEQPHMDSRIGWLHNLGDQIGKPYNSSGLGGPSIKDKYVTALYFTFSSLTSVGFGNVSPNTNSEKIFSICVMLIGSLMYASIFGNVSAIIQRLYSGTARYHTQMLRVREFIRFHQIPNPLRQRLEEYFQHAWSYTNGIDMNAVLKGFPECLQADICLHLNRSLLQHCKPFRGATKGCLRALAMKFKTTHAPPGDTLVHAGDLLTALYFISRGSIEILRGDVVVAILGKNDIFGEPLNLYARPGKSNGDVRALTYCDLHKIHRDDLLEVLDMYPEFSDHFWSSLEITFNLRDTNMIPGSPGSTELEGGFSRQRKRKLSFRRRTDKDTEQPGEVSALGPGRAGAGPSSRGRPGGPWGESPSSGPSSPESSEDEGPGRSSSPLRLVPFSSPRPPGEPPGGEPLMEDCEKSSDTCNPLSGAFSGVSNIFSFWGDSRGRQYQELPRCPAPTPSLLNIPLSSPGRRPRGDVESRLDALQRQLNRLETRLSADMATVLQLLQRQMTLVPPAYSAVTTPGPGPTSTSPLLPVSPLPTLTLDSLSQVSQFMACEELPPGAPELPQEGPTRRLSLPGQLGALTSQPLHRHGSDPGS", "assay": "primary screen, population patch clamp on CHO cells stably expressing hERG; higher = less effect of the substance", "units": {"hERG current change (%, negative = inhibition) at 10uM": "%"}}
{"smiles": "CCOC(=O)C1CCCN(C(=O)CSc2nccn2C)C1", "note": "(centres unmarked)", "hERG current change (%, negative = inhibition) at 10uM": -0.344}
{"smiles": "CCOC(=O)C(=O)N(Nc1ccccc1C)c1ccccc1C", "hERG current change (%, negative = inhibition) at 10uM": -14.3}
{"smiles": "Cc1c(/C=N/NC(=O)c2cc(Br)ccc2O)c(=O)n(C)c(=O)n1C", "hERG current change (%, negative = inhibition) at 10uM": 3.23}
{"smiles": "O=C(NC1CCC(=O)N(CCOc2ccccc2)CC1)OCc1ccccc1", "note": "(centres unmarked)", "hERG current change (%, negative = inhibition) at 10uM": -30.2}
{"smiles": "OCCOCCNc1ncnc2c1cnn2-c1ccccc1", "hERG current change (%, negative = inhibition) at 10uM": 9.79}
{"smiles": "CCN(c1ccc(OC)cc1)S(=O)(=O)c1nnc(NC(=O)c2ccccc2Cl)s1", "hERG current change (%, negative = inhibition) at 10uM": 15.5}
{"smiles": "Cc1c(N2C(=O)c3ccc(F)cc3C2=O)c(=O)n(-c2ccccc2)n1C", "hERG current change (%, negative = inhibition) at 10uM": 13.6}
{"smiles": "C[C@@H]1NC(=O)c2cc([N+](=O)[O-])cc(I)c2NCCCC[C@@H](C(N)=O)NC(=O)[C@H](CCC(=O)O)NC1=O", "hERG current change (%, negative = inhibition) at 10uM": -9.34}
{"smiles": "Cc1ccc(/C=C2\\SC(=S)N(CCC(=O)NNS(=O)(=O)c3ccc(C)cc3)C2=O)cc1", "hERG current change (%, negative = inhibition) at 10uM": 28.8}
{"smiles": "COc1ccc(C(=O)NC(=S)NNC(=O)c2ccccc2C)cc1", "hERG current change (%, negative = inhibition) at 10uM": 17.7}
{"smiles": "O=C(Nc1ccccc1)/C(=C/c1ccc([N+](=O)[O-])cc1)NC(=O)c1ccccc1", "hERG current change (%, negative = inhibition) at 10uM": 8.2}
{"smiles": "Cc1cccc(CCN2C(N(C)C)=NC[C@@H]2C)c1", "hERG current change (%, negative = inhibition) at 10uM": -7.74}
{"smiles": "CCOC(=O)C1(Cc2ccccc2)CCN(Cc2cnn(C(C)C)c2)CC1", "hERG current change (%, negative = inhibition) at 10uM": -28.7}
{"smiles": "COc1ccc(N2CCN(CC(=O)c3ccccc3)CC2)cc1", "hERG current change (%, negative = inhibition) at 10uM": 11}
{"smiles": "COc1ccc(S(=O)(=O)N2CCOCC2)cc1C(=O)NCc1ccccc1CN1CCCC1", "hERG current change (%, negative = inhibition) at 10uM": -20.6}
{"smiles": "CC(C)OCC(O)CN1CCC(Cc2ccccc2)CC1.Cl", "note": "(centres unmarked)", "hERG current change (%, negative = inhibition) at 10uM": -56.9}
{"smiles": "CC(C)c1ccc(C(O)c2cnc(C(C)C)n2C)cc1", "note": "(centres unmarked)", "hERG current change (%, negative = inhibition) at 10uM": -27.5}
{"smiles": "CCCCN(CCCC)CCNC(=O)c1cn(C)c2ccc(S(=O)(=O)N3CCCC3)cc2c1=O", "hERG current change (%, negative = inhibition) at 10uM": -57.9}
{"smiles": "COC(=O)c1cccc(NS(=O)(=O)c2ccc(OC)cc2)c1C", "hERG current change (%, negative = inhibition) at 10uM": -1.48}
{"smiles": "CCCC(O)(CCN1CCOCC1)c1ccc(Br)cc1.Cl", "note": "(centres unmarked)", "hERG current change (%, negative = inhibition) at 10uM": -20.7}
{"smiles": "O=C(NCc1ccco1)C1CCCN(S(=O)(=O)c2ccc(-n3cnnn3)cc2)C1", "note": "(centres unmarked)", "hERG current change (%, negative = inhibition) at 10uM": -61.8}
{"smiles": "CCOC(=O)C1CCCN(C(=O)c2ccc(CNc3c(N4CCC(C)CC4)c(=O)c3=O)cc2)C1", "note": "(centres unmarked)", "hERG current change (%, negative = inhibition) at 10uM": 5.83}
{"smiles": "Br.COc1ccc(-c2nc(NC3=NCCCCC3)sc2C)cc1", "hERG current change (%, negative = inhibition) at 10uM": -26.6}
{"smiles": "Cn1c(SCC2CCCO2)nnc1-c1cccc([N+](=O)[O-])c1", "note": "(centres unmarked)", "hERG current change (%, negative = inhibition) at 10uM": 8.76}
{"smiles": "Cc1ccc(OCC(=O)N2CCN(C(=O)CCC3CCCC3)CC2)cc1", "hERG current change (%, negative = inhibition) at 10uM": -54.3}
{"smiles": "CN(C)C(C)(C)/C=C/C(O)(c1ccccc1)c1ccccc1", "hERG current change (%, negative = inhibition) at 10uM": -36.6}
{"smiles": "Br.CCCCCCCCCCn1ccc(=N)cc1", "hERG current change (%, negative = inhibition) at 10uM": -72.9}
{"smiles": "O=c1ccc2cc(S(=O)(=O)Nc3ccc(Br)cc3)ccc2o1", "hERG current change (%, negative = inhibition) at 10uM": 5.32}
{"smiles": "CC(C)N(C)C(=O)c1ccc(OC2CCN(CCc3ccccc3)CC2)cc1", "hERG current change (%, negative = inhibition) at 10uM": -40.8}
{"smiles": "O=C(/C=C/c1ccc(Cl)cc1)N1CCN(c2ccccn2)CC1", "hERG current change (%, negative = inhibition) at 10uM": -32.3}
{"smiles": "O=C(NCCN1C(=O)S/C(=C\\c2ccc(F)cc2)C1=O)c1cccc(S(=O)(=O)N2CCOCC2)c1", "hERG current change (%, negative = inhibition) at 10uM": -3.04}
{"smiles": "COC(=O)c1ccc(OC(=O)CCS(=O)(=O)c2ccc(C)cc2)cc1", "hERG current change (%, negative = inhibition) at 10uM": -16.4}
{"smiles": "Cc1cc(C=O)c(C)n1-c1ccc(Oc2ccc([N+](=O)[O-])cn2)cc1", "hERG current change (%, negative = inhibition) at 10uM": -56.7}
{"smiles": "Cl.O=S(=O)(NCCN1CCOCC1)c1cccc(C(F)(F)F)c1", "hERG current change (%, negative = inhibition) at 10uM": 5.32}
{"smiles": "CN1CCN(Cc2ccccc2Sc2ccccc2)CC1.O=C(O)/C=C\\C(=O)O", "hERG current change (%, negative = inhibition) at 10uM": -82}
{"smiles": "Cc1c(CN(C)C(=O)/C=C/c2ccc([N+](=O)[O-])cc2)cnn1C", "hERG current change (%, negative = inhibition) at 10uM": -69.6}
{"smiles": "COc1ccc(/C=C2\\C(=O)c3ccccc3OC2c2ccccc2)cc1", "note": "(centres unmarked)", "hERG current change (%, negative = inhibition) at 10uM": 7.66}
{"smiles": "COc1ccc(-c2cc(COc3ccccc3)on2)cc1", "hERG current change (%, negative = inhibition) at 10uM": 36.1}
{"smiles": "O=C(NCc1ccccc1F)C1CCCN(S(=O)(=O)c2ccc(-n3cnnn3)cc2)C1", "note": "(centres unmarked)", "hERG current change (%, negative = inhibition) at 10uM": -1.94}
{"smiles": "O=C1CC(N2CCN(C/C=C/c3ccccc3)CC2)C(=O)N1Cc1ccc(N2CCCC2=O)cc1", "note": "(centres unmarked)", "hERG current change (%, negative = inhibition) at 10uM": -46.7}
{"smiles": "O=C(CC(c1ccccc1)c1cc(Cl)ccc1O)N1CCOCC1", "note": "(centres unmarked)", "hERG current change (%, negative = inhibition) at 10uM": -15.1}
{"smiles": "COC(=O)c1sccc1NC(=O)C1CCCCC1C(=O)O", "note": "(centres unmarked)", "hERG current change (%, negative = inhibition) at 10uM": 14.7}
{"smiles": "O=C(N/N=C/c1cccc(Br)c1)C1CC(=O)N(c2ccccc2)C1", "note": "(centres unmarked)", "hERG current change (%, negative = inhibition) at 10uM": 7.68}
{"smiles": "CCOC(=O)C1(Cc2cccc(OC)c2)CCN(Cc2cnc(N)nc2)CC1", "hERG current change (%, negative = inhibition) at 10uM": -28.2}
{"smiles": "O=C(NCCCN1CCCC1=O)c1cccc(S(=O)(=O)Nc2ccc(F)cc2)c1", "hERG current change (%, negative = inhibition) at 10uM": -24.5}
{"smiles": "CCCCCOC(=O)Cn1c(=O)oc2ccc(C)cc21", "hERG current change (%, negative = inhibition) at 10uM": -10.6}
{"smiles": "CCCn1c(SCC(=O)c2ccc3c(c2)OCCO3)n[nH]c1=O", "hERG current change (%, negative = inhibition) at 10uM": 22.6}
{"smiles": "CC(=O)Nc1ccc(Nc2nnc(-c3ccc(C)c(S(=O)(=O)NCC4CCCO4)c3)c3ccccc23)cc1", "note": "(centres unmarked)", "hERG current change (%, negative = inhibition) at 10uM": -5.1}
{"smiles": "Cc1ccc2nc(N3C(=O)C(O)=C(C(=O)c4ccc(C)o4)C3c3ccco3)sc2c1", "note": "(centres unmarked)", "hERG current change (%, negative = inhibition) at 10uM": 12.8}
{"smiles": "C=CCn1c(CSc2nc3ccccc3s2)nnc1SCC(=O)NCc1ccccc1", "hERG current change (%, negative = inhibition) at 10uM": -43.9}
{"smiles": "CCc1cc(C(=O)OC)c(NC(=O)CN2CCN(C(=O)c3ccco3)CC2)s1", "hERG current change (%, negative = inhibition) at 10uM": -51.6}
{"smiles": "Cc1cc(C(=O)NC2CC(C)(C)Cc3c2cnn3-c2ccccc2)n[nH]1", "note": "(centres unmarked)", "hERG current change (%, negative = inhibition) at 10uM": -19.2}
{"smiles": "COc1cc2c(cc1OC)CN(C(=O)CCNS(=O)(=O)c1ccc(Br)cc1)CC2", "hERG current change (%, negative = inhibition) at 10uM": -36.8}
